Test results from PubChem BioAssay AID588493 (Sanford-Burnham Center for Chemical Genomics, 2011).
Hit rate of the full screen: of about 360,000 compounds, about 2,100 (0.58%) were called active.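 Rule for the calls: active = inhibition at 20 µM, scaled to each plate's controls, above about 33% (limit read from the data); inactive = the rest.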 The entries come from a sample that favours actives as a whole.

What follows are compounds tested against 26S proteasome non-ATPase regulatory subunit 14 (Homo sapiens) (UniProt O00487) (assay: inhibition of 26S proteasome subunit Rpn11 – biochemical, fluorescence polarization, uHTS, primary screen (AID 588493)). Details: human 26S proteasome, Ub4-pepOG fluorescence polarization; at 20 µM; hits give high values; 20S core pre-blocked with epoxomicin.
26S proteasome non-ATPase regulatory subunit 14 (Homo sapiens), sequence (O00487 whole entry, looked up): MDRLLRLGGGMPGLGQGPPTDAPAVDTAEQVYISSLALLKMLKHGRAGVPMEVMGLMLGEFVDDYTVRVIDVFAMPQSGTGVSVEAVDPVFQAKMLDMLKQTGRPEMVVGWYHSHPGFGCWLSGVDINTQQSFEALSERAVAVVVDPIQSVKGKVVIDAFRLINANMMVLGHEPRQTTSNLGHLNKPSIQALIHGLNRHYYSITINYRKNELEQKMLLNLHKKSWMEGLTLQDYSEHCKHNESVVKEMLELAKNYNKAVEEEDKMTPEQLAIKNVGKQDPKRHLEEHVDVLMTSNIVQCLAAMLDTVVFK

inhibition, active:
N#Cc1ccc(C(=O)Nc2cccc3cccnc23)c(F)c1 102%
CN(C)CCOC1c2ccccc2-c2ccccc21 95.3%
CS(=O)(=O)c1ccc2c(c1)SC1=NC(=O)/C(=C/c3ccco3)C(=N)N12 76.1%
Cc1ccc(N=Cc2c(O)cc(C)oc2=O)c(C)c1 40.7%
CCc1ccc(NC(=O)CS(=O)CC(=O)NCCCc2ccccc2)cc1 (configuration not stated) 43.6%
C=CCn1c(SCC(=O)NCc2ccccc2)nnc1-c1cc(Br)ccc1O 37.3%
O=C(OCc1cc2ccccc2[nH]c1=O)c1cccnc1 93.5%
Cc1c(N=Nc2ccc(N(C)C)cc2)c(=O)n(-c2ccccc2)n1C 67.4%
C=CC1=C(C(=O)O)N2C(=O)[C@@H](NC(=O)/C(=N/OCC(=O)O)c3csc(N)n3)[C@H]2SC1 45.1%
Cc1nc2ccccc2nc(=O)c1NNc1ccc([N+](=O)[O-])cc1 43.9%
COc1ccc2[nH]c3c(C)c4cc[n+](C)cc4c(C)c3c2c1 88.8%
CCC(=C/c1sc2ccc3ccccc3c2[n+]1C)/C=C1\Sc2ccc3ccccc3c2N1C 70%
CN(C)c1ccc(-n2cccc2/C=C2/SC(=Nc3ccc(F)cc3)NC2=O)cc1 44%
Cc1sc2nc(COC(=O)C(NC(=O)c3ccc(Cl)cc3Cl)C(C)C)[nH]c(=O)c2c1C (configuration not stated) 56.9%
CCCS(=O)(=O)N1CCCC(C(=O)NCc2ccco2)C1 (configuration not stated) 34.7%
Cc1cccc(OCc2nnc(SCc3nc4cc(C(F)(F)F)ccc4c(=O)[nH]3)o2)c1 46.5%
Cc1nc2ccccc2n1C(=O)N1CCOCC1 58.5%
COc1cccc(/C=C(/CC(=O)Nc2ccc(N3CCOCC3)cc2)c2nc3ccccc3s2)c1 41.7%
CCOc1ccc(-n2c(O)c(/C=N/c3ccnn3Cc3ccncc3)c3ccccc3c2=O)cc1 76.5%

inhibition, inactive:
CC(C)CC1C(=O)N(Cc2cn(CC3CCCCC3)nn2)CCS(=O)(=O)N1Cc1ccc(-c2ccc(Cl)cc2)cc1 (configuration not stated) -2.7%
COc1ccc(NC(=O)CNC(=O)Cn2ccc3ccccc3c2=O)c(OC)c1 -3.8%
N#C/C=C1\Sc2ccccc2C(=O)N1CC(=O)N1CCN(S(=O)(=O)c2ccccc2)CC1 5.4%
CCNC(=S)Nc1ccc2c(c1)c(=O)n(C)n2Cc1ccc(Cl)cc1 8.6%
CC(C)=C(NC(=O)c1ccco1)C(=O)NCCc1nc2ccccc2[nH]1 -7.6%
COc1ccc(CCNC2=C(Cl)C(=O)N(Cc3ccccc3)C2=O)cc1OC -4.9%
CCCn1nc(C(=O)NNC(=O)CSCC(=O)Nc2cc(C)on2)c2ccccc2c1=O 2.6%
CCOc1ccc(N/C(N)=N/c2nc(C)c(C)c(=O)[nH]2)cc1 -8.8%
O=C1N=C(N2CCc3ccccc3C2)S/C1=C\c1ccc(O)cc1 -9.2%
COC(=O)c1cccc(NS(C)(=O)=O)c1 -3.1%
Cc1nc2nc(COc3ccccc3)[nH]n2c(=O)c1C 3.7%
CCn1cc(C(=O)OCC(=O)Nc2cccc(C)c2)c(=O)c2ccc(C)nc21 -1.5%
CCCCN(C(=O)C1CCC1)c1c(N)n(Cc2ccccc2)c(=O)[nH]c1=O -10.9%
CC(C)Oc1ccc(S(=O)(=O)N2CCOCC2)cc1NC(=O)C1CCCC1 2.4%
CCCCN(C(=O)c1ccc(C)o1)c1c(N)n(CCCC)c(=O)[nH]c1=O -3.8%
CCC(=O)N1CCc2cc(S(=O)(=O)NC(C(=O)N3CCc4ccccc4C3)C(C)C)ccc21 (configuration not stated) 1.1%
Cc1cc(OCC(=O)N(C)c2c(N)n(Cc3ccccc3)c(=O)[nH]c2=O)c(C(C)C)cc1Cl -1.8%
N#Cc1ccc(-c2ccc3nccn3c2)cc1 1.6%
Cc1ccc(C(=O)N2CCCC2)c(F)c1F -4.7%
O=C(c1ccc2c(c1)N(Cc1ccc(F)cc1)C(=O)CS2)N1CCOCC1 1.1%
COc1ccc(CC(N)c2csc(NC(=O)Nc3ccc(C(C)C)cc3)n2)cc1 (configuration not stated) 2.4%
CCOc1ccc(-c2c(C)n([O-])c3c([n+]2=O)CCCC3)cc1 3%
COc1cc(=O)[nH]c(=O)n1C(=O)Cc1ccccc1 2.2%
CCOc1ccc2nc(C(=O)N3CCCC(C)C3)sc2c1 (configuration not stated) -2.7%
N#CC(C(=O)c1ccc(S(=O)(=O)N2CCCCCC2)cc1)c1nc2ccccc2[nH]1 (configuration not stated) 13.9%
CCOC(=O)CSc1nc2ccc(C)cc2n2cnnc12 3.8%
C=CCNC(=O)C1CC=CCC1C(=O)O (configuration not stated) 3.6%
Cc1ccc(/C=N/NC(=O)C2=NNC(c3ccccc3)(c3ccccc3)C2)c(O)c1 3.5%
CC(C)(C)c1ccc(C(=O)NCc2ccco2)cc1 0.7%
Cn1cnnc1SCC(=O)Nc1ccc(N2CCOCC2)cc1 7.5%
Cc1cccc(Nc2ccccc2C(=O)NCc2ccco2)c1C 0.1%
CCOC(=O)C1(CC2CCCCO2)CCN(Cc2nc(-c3cccs3)oc2C)CC1 (configuration not stated) 4%
COC(=O)Cc1csc(/N=C/c2c(O)n(-c3cccc(C(F)(F)F)c3)c(=O)c3ccccc23)n1 33.4%
O=C(c1ccc(OC2CCN(C(=O)c3cccnc3)CC2)cc1)N1CCCCCC1 -0.5%
CC(=O)CSc1nc(CCc2ccccc2)c(C#N)c(=O)[nH]1 -4.6%
Cc1csc2nc(O)c(C(=O)NCCN3CCOCC3)c(=O)n12 -3.8%
Cc1nnc(N(Cc2ccco2)C(=O)c2ccno2)s1 15%
COc1ccccc1-c1n[nH]c2c1[C@H](C)CC[C@H]2C(C)C 0.4%
COc1ccc(NC(=O)c2cn(-c3ccccc3)nc2SC)cc1 4.3%
COc1ccc(C2N=C(N)N=C(N)N2c2ccccc2)cc1OC (configuration not stated) 6%
CC(=O)c1sc(NC(=O)C2=NN(c3ccccc3)C(=O)CC2)nc1C 1.1%
Cc1ccc2c(CN3CCN(S(=O)(=O)c4ccccc4C(F)(F)F)CC3)cc(=O)oc2c1 3.9%
CCOC(=O)C1(Cc2cccc(OC)c2)CCCN(C(=O)CCSC)C1 (configuration not stated) 5.4%
CCS(=O)(=O)C1=NSC2=NC(=O)/C(=C\c3ccc(OS(=O)(=O)c4ccccc4)cc3)C(=N)N21 22.6%
O=C(CN1CCc2cc3c(cc2C1)OCCCO3)Nc1ccccc1 1.3%
CCCCNC(=O)C(C)N(CCN(C)C)C(=O)CCCN1C(=O)NC(c2ccc(Cl)cc2)C(C(=O)OCc2ccccc2)=C1C (configuration not stated) -1.7%
O=C(NCc1ccccc1Cl)C1CCN(S(=O)(=O)c2cccc3nonc23)CC1 4.7%
COc1ccc(N(CCC(=O)NCCc2ccccc2)S(=O)(=O)c2ccc(C)cc2C)cc1 3.7%
Fc1ccc(CNc2nc3ccccc3n3nnnc23)cc1 -38.7%
O=C(Nc1ccc(-c2nnc(-c3ccccc3)o2)cc1)C1CCCO1 (configuration not stated) -0.7%
CCCCCCSc1ccc([C@@H]2[C@@H]3C(=O)N(CC)C(=O)[C@@H]3[C@]3(C(=O)OC)CCCCN23)cc1OC 15.9%
CCOC(=O)c1cc(NC(=O)SCC(=O)O)c(C)nc1C 1%
Cc1ccc(C(=O)NCC(=O)OCc2nnc(-c3ccccc3)o2)cc1 3%
OC(c1ccc(Cl)cc1)c1ncc(-c2ccc(Cl)cc2)[nH]1 (configuration not stated) -5.5%
CCOC(=O)NN1C(=O)c2ccccc2NC1c1ccccc1O (configuration not stated) -5.9%
CN(C)S(=O)(=O)c1ccc(C(=O)NCC2(N3CCOCC3)CCCCC2)cc1 2.6%
CCNC(=O)C1(C)CCCN(Cc2noc(-c3ccccc3OC)n2)C1 (configuration not stated) 2.1%
Cc1ccc2c(c1)nnc1nnc(SCC(=O)O)n12 -12%
CSc1nccc(NC(=O)c2ccc(C(C)(C)C)cc2)n1 0.3%
COc1ccccc1OCCn1c(SCC(N)=O)nc2ccccc21 -6.3%
COc1ccc(/C=C(\C#N)C(=O)NCCCn2ccnc2)cc1 -1.5%
c1csc(-c2nnc(COc3ccc4c(c3)OCO4)o2)c1 -8.5%
O=C(Nc1ccc(N2CCN(C(=O)C3CC3)CC2)cc1)c1cccs1 0.2%
CCc1ccc(NC(=O)CS(=O)CC(=O)N2CCN(c3ccccc3F)CC2)cc1 (configuration not stated) 0.4%
COc1ccc(Cl)cc1N(CC(=O)N/N=C/c1ccc(OCC(N)=O)cc1)S(C)(=O)=O -5.6%
O=C(Nc1ccc(OCCO)cc1)c1csc([C@H]2C[C@H](O)[C@@H](CO)O2)n1 0.7%
O=C(COC(=O)c1cc(=O)[nH]c2ccccc12)Nc1nc(-c2cccc(Br)c2)cs1 1.7%
CCOc1ccc(NC(=O)c2cccc3c2C(=O)N(CC2CCCO2)C3)cc1 (configuration not stated) -0.9%
COc1ccc(C2c3[nH]c4ccccc4c3C[C@H]3C(=O)N(CC(C)C)CC(=O)N23)c(OC)c1 (some centres not stated) -8.2%
NC(=O)COc1ccc(/C=N/NC(=O)C2CCCN2S(=O)(=O)c2ccc(Cl)cc2)cc1 (configuration not stated) -4.1%
CCc1noc(C)c1C(=O)N1CCN(S(=O)(=O)c2cccc(C(F)(F)F)c2)CC1 0%
O=C(c1cccnc1)N(c1cc2sc(=O)oc2c2ccccc12)S(=O)(=O)c1ccccc1 2.8%
CCOc1ccc2oc(C(=O)N(CC)CC(=O)Nc3ccc(NC(C)=O)cc3)c(C)c2c1 8.2%
